# In the library only some 1.3% were active in any assay of this set; here they are far more common.
# HTR5A inv ag: inverse agonist of human HTR5A in OPRM1-OPRD1 counter-screen | P47898 | 0.083% of 340,000 active | HTR5A cell line, luminescence, inverse agonism | inhibition, % at 9.3 µM; in the data active = inhibition mostly above about 23%, no sharp cut-off; inactive = mostly below about 18%;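 note: 0% = cells with DMSO and 100% = no-cell wells with DMSO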
# Target sequence (P47898 whole entry, looked up): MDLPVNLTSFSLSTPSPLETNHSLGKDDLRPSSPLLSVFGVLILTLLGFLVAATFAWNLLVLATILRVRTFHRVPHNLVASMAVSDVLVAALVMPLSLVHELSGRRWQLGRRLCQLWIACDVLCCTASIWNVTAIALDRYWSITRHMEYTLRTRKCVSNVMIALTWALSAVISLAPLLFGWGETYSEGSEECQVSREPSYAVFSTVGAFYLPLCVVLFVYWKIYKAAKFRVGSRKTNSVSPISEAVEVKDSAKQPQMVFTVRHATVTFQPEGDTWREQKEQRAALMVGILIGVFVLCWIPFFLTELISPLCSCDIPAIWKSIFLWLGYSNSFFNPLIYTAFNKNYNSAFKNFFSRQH
# PvdQ acylase: P. aeruginosa PvdQ acylase inhibition. inhibition, % at 10 µM. AID 488965. purified PvdQ acylase, fluorescence plate reader. 0.063% of 340,000 active; in the data active = inhibition above about 30%, passing the limit was not always enough;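 note: 0% = vehicle neutral wells and 100% = reference inhibitor wells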
# HTR5A ag: HTR5A agonism, opioid heterodimer counter-screen; AID 504692; 0.61% of 340,000 active; HTR5A agonist assay, luminescence, cell-based; activation, % at 9.3 µM; in the data active = activation mostly above about 9.5%, no sharp cut-off; inactive = mostly below about 7.6%;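 note: 0% = cells with vehicle only and 100% = reference agonist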
# CR mimetic SO: yeast age-related superoxide inhibition as caloric restriction mimetic; S. cerevisiae aged cells, superoxide DHE fluorescence; hits give low values; superoxide response (% of plate mean), % at 10 µM; 0.18% of 330,000 active; AID 2690;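 active = superoxide response under a set limit, about three screen SD below normal, cut at about 65% in these data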;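 note: yeast aged for seven days with compound at 30 °C before DHE staining; 100% = average MFI of all compound-treated wells on the plate with controls excluded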
# OPRM1-OPRD1 ag: OPRM1-OPRD1 heterodimerization agonism. cells, luminescence. activation, % at 9.3 µM. AID 504326. P35372+P41143. 0.3% of 340,000 active;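 note: 0% = vehicle-treated cells and 100% = reference agonist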
# MOR-DOR inv ag: inverse agonist of human OPRM1-OPRD1 heterodimerization; cell-based MOR-DOR heterodimer luminescence, inverse agonism; inhibition, % at 9.3 µM; AID 504357; 0.21% of 340,000 active; in the data active = inhibition above about 22%, passing the limit was not always enough;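 note: 0% = cells with DMSO and 100% = wells without cells with DMSO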
# CR mimetic CP: confirmation of caloric restriction mimetics inhibiting yeast age-related superoxide. shares compounds with CR mimetic SO. S. cerevisiae aging, superoxide DHE fluorescence; hits give low values. superoxide response (% of plate), % at 10 µM. 1% of 850 active;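 active = superoxide signal below 65% of the plate average of sample wells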;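 note: cells aged with compound for 7 days at 30 degrees C before staining; 100% equals mean DHE fluorescence of all compound wells on the plate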
# DHE counter: compound alters DHE oxidation or fluorescence in yeast; shares compounds with CR mimetic SO; S. cerevisiae BY4741, flow cytometry; hits give low values; fluorescence response, % at 10 µM; 850 tested, under 10 active; AID 435000;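 active = fluorescence response below 15%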;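 note: percent of the mean fluorescence averaged over all compound wells on the plate; lower means stronger quenching of DHE signal or ROS scavenging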
# MOR-DOR ag conf: confirmation of human OPRM1-OPRD1 heterodimerization agonists; 45% of 830 active; activation, % at 9.3 µM; shares compounds with OPRM1-OPRD1 ag; cells, MOR-DOR heterodimerization, luminescence complementation;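 note: 0% = vehicle-treated cells and 100% = reference agonist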
# HTR5A ag counter: HTR5A agonism, opioid heterodimer counter-screen; HTR5A agonist counterscreen, cell luminescence; AID 504905; 8% of 830 active; activation, % at 9.3 µM; shares compounds with OPRM1-OPRD1 ag; in the data active = activation above about 17%;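 note: 0% = vehicle-treated cells and 100% = reference agonist response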
# Numbers without * were called inactive; i = inactive; . = not tested or not shown. Cut-off read from the data, not from the text of the source, unless noted: active = activation above about 18%; inactive = the rest.
SMILES,HTR5A inv ag,PvdQ acylase,HTR5A ag,CR mimetic SO,OPRM1-OPRD1 ag,MOR-DOR inv ag,CR mimetic CP,DHE counter,others
CCC1=Nc2cc(C(=O)N3CCC4(CC3)OCCO4)ccc2Sc2ccc(Br)cc21,-3,-2,1,107,8,-40,.,.,
C[C@]12CCC3C(CCC4=C/C(=N/OCC(=O)NC(CCC(=O)O)C(=O)O)CC[C@@]43C)C1CCC2O (stereo partly specified),12,-7,-3,58*,-4,16,94,107,
c1ccc2c(c1)CNCc1cnnn1-2,15,-15,-4,.,-1,3,.,.,
C#C[C@]1(O)[C@H](O)CC2C3CC[C@H]4C[C@@H](O)CC[C@]4(C)C3CC[C@@]21C (stereo partly specified),.,.,.,94,.,.,98,96,
O=c1nc(/C=C/c2ccc(Cl)cc2Cl)cc(C(F)(F)F)[nH]1,-10,7,3,104,-1,5,.,.,
CN(C)C(CNC(=O)Cc1ccc(Br)cc1)c1ccccc1 (stereo unspecified),2,-1,-1,89,141*,i,.,.,MOR-DOR ag conf=214*;HTR5A ag counter=-5
C[C@]12CCC3C(CC[C@H]4C[C@@H](O)CC[C@]34C)C1C[C@@H](N)[C@@H]2O (stereo partly specified),-17,-2,4,93,-1,7,103,98,
CC(C)NP(=O)(NC(C)C)OP(=O)(NC(C)C)NC(C)C,0,13,0,96,-2,9,.,.,
C[C@]12CCC3C(CC[C@@H]4CC(=O)CC[C@]34C)C1CC[C@@H]2O (stereo partly specified),19,-8,-5,54*,-2,12,84,92,
C[C@]12CC[C@H](O)CC1C(=O)CC1C2CC[C@@]2(C)C1CC[C@@H]2O (stereo partly specified),-3,-13,1,79,-1,3,92,102,
Nc1cc2nc3ccccc3nc2cc1N,2,-13,12,41*,5,-26,68,89,
C[C@]12CCC3C(CC[C@H]4C[C@@H](O)CC[C@]34C)C1CC[C@@]2(O)C(F)(F)F (stereo partly specified),.,.,.,97,.,.,105,105,
C[C@]12CCC3C(CC[C@@H]4C[C@H](O)CC[C@]34C)C1CCC2=O (stereo partly specified),2,-6,-1,64*,3,-15,82,92,
C[C@]12CC[C@H](O)C[C@H]1CC[C@@H]1[C@@H]2CC[C@]2(C)C(=O)CC[C@@H]12,8,-17,1,48*,-2,11,78,118,
Nc1c2c(nc3ccccc13)CCN(Cc1ccccc1)C2,-18,-6,5,94,-2,11,.,.,
Cn1c(O)c(C(=Nc2ccc(F)cc2)c2ccccc2Cl)c(=O)n(C)c1=O,7,-1,1,62*,-1,3,75,93,
C[C@]12CC(=O)CC1CCC1C2CC[C@@]2(C)C1CC[C@@H]2O (stereo partly specified),-12,-4,3,72,0,-2,.,.,
C[C@]12CCC3[C@@H](CC[C@H]4C[C@@H](O)CC[C@]34C)C1CCC2=O (stereo partly specified),-15,4,4,81,0,2,.,.,
CN(C)CC#CCC(O)(c1ccccc1)C1CCCC1 (stereo unspecified),3,-4,1,94,-3,12,.,.,
C[C@]12CCC3C(CC[C@H]4C[C@@H](O)CC[C@]34C)[C@H]1CC[C@H]2O (stereo partly specified),5,-12,-1,78,-2,8,97,101,
CC(Cc1ccccc1)NC(=O)Cc1ccc(N(C)C)cc1 (stereo unspecified),27,-2,1,99,-1,6,.,.,
C[C@]12CC[C@@H](O)C[C@@H]1CC[C@@H]1[C@@H]2CC[C@]2(C)[C@@H](O)CC[C@@H]12,-16,8,-4,80,0,-2,.,.,
CCCN1CC[C@@H]2c3cc(O)ccc3CC[C@@H]21,-20,-11,6,105,1,-5,.,.,
CC(N)Cc1c[nH]c2ccc(Cl)cc12 (stereo unspecified),-42,-1,2,115,-2,12,.,.,
CCN(CC)C(=O)c1ccc(NC(=O)c2cn(-c3ccccc3)nc2-c2ccc(OC)cc2)cc1,1,-12,1,111,0,3,.,.,
SMILES,HTR5A inv ag,PvdQ acylase,HTR5A ag,CR mimetic SO,OPRM1-OPRD1 ag,MOR-DOR inv ag,CR mimetic CP,DHE counter,others
C[C@]12CCC(=O)CC1CCC1C2CC[C@]2(C)C(OC(=O)CCC(=O)O)CCC12 (stereo partly specified),-15,-4,4,64*,-3,13,80,92,
C[C@]12CCC3C(CCC4=C/C(=N/OCC(=O)NC(CCC(N)=O)C(=O)O)CC[C@@]43C)C1CCC2O (stereo partly specified),-10,-13,3,71,-4,17,.,.,
COC(=O)C1=C(c2cccc(Cl)c2)C[C@@H]2CC[C@H]1N2C(=O)N1CCCC1,-4,15,2,106,-3,14,.,.,
CN(C)CC#CCn1c2ccccc2c2ccccc21,.,.,.,115,.,.,103,90,
CCOc1ccc(NC(=O)CCNC(=O)N2C[C@H]3C[C@@H](C2)c2cccc(=O)n2C3)cc1,17,-8,2,98,-2,10,.,.,
CC12CC[C@H]3[C@@H](CCC4(O)C[C@H](O)CCC34/C=N/NC(=O)c3ccccc3F)C1(O)CCC2C1=CC(=O)OC1 (stereo partly specified),9,-9,11,100,13,-64,.,.,
CC(=O)OC1CC[C@]2(C#N)[C@H]3CC[C@]4(C)[C@H](C5C=CC(=O)O5)CCC4(O)C3CCC2(O)C1 (stereo partly specified),-69,-11,19*,98,51*,-246,.,.,MOR-DOR ag conf=18;HTR5A ag counter=21*
C[C@]12CCC3C(CC[C@H]4C[C@@H](O)CC[C@]34C)C1C[C@@H](O)[C@]2(C)O (stereo partly specified),10,17,-2,103,-2,10,100,91,

# High-throughput results: PubChem BioAssay, several laboratories
